According to PubChem BioAssay (EPA / NIEHS):
“And” between values parts separate entries of the source, which are not always exact repeats. Identical values can stand only once. Records with an inconclusive call do not appear. A structure can be active in one record and inactive in another. The source made the active and inactive calls. The calls were made as follows: active = hit-call score of the fitted dose curve at least 0.9, where 1 is the maximum; inconclusive = response in the unintended direction; inactive = score below 0.9.

Columns and labels:
[1] = molecular target: zebrafish Estrogen Receptor (ER1), esr1 (gene 259252) (UniProt P57717); test: ATG_zfER1_XSP2: Attagene TRANS-FACTORIAL Multi-Species (XSP2) HepG2 Assay for zebrafish Estrogen Receptor (ER1) (AID 2283816)
Chain of zebrafish Estrogen Receptor (ER1), esr1 (gene 259252) (P57717 whole entry, looked up, the tested form may be a part): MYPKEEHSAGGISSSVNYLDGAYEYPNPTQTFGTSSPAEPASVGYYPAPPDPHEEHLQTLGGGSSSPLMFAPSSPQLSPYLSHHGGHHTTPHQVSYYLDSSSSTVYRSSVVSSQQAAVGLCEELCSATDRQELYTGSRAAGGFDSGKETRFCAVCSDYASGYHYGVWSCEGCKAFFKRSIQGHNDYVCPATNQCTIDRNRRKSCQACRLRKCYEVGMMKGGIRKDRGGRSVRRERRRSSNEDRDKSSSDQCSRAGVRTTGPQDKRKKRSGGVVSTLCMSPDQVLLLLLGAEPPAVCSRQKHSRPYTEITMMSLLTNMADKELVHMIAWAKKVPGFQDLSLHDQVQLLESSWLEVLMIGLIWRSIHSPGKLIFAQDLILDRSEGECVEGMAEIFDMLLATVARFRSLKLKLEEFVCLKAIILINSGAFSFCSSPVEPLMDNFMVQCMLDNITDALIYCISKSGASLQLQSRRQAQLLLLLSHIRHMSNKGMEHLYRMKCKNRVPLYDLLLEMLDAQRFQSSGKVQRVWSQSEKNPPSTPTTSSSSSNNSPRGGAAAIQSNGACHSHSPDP
Procedure, shortened: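 HepG2 cells transiently transfected with a GAL4-UAS reporter and a chimeric zebrafish ER1-Gal4 construct, dosed 24 h. Reporter mRNA quantified by RT-PCR, labelling, HpaI digestion and capillary electrophoresis, relative to DMSO.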

[2] = ATG_M_06_XSP2: Attagene TRANS-FACTORIAL Multi-Species (XSP2) HepG2 Assay for M06 Transcription Factor (Internal Marker) (AID 2283811);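 also: internal background marker reporter mRNA measured by RT-PCR and capillary electrophoresis; hits are increases in signal above the DMSO baseline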
Procedure, shortened: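 HepG2 cells transiently transfected with GAL4-UAS multi-reporter constructs, dosed 24 h with 3 nM 6-alpha-fluorotestosterone plus 1.5 nM norgestrel present to stimulate androgen receptor. Reporter mRNA quantified by RT-PCR, 6-FAM labelling, HpaI digestion and capillary electrophoresis; gain-of-signal fitted versus DMSO baseline.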

[3] = tested on: turtle Estrogen Receptor (ERa), gene 101933533; test: ATG_trERa_XSP2: Attagene TRANS-FACTORIAL Multi-Species (XSP2) HepG2 Assay for turtle Estrogen Receptor (ERa) (AID 2283812);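 also: human HepG2 liver cells transiently expressing turtle ERa-Gal4 chimeric receptor; actives raise reporter signal above DMSO so AC50 reflects agonist activity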
Procedure, shortened: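 HepG2 cells transiently transfected with GAL4-UAS reporter units expressing turtle ERa-Gal4 chimera. Reporter mRNA measured after 24 h dosing by RT-PCR, fluorescent labelling and capillary electrophoresis; gain of signal fitted versus DMSO.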

[4] = molecular target: GAL4 Transcription Factor (Internal Marker), GAL4 (gene 855828) (UniProt P04386); test: ATG_GAL4_XSP2: Attagene TRANS-FACTORIAL Multi-Species (XSP2) HepG2 Assay for GAL4 Transcription Factor (Internal Marker) (AID 2283814);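 also: GAL4 reporter mRNA background control in MRTU transfected cells not a receptor target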
Chain of GAL4 Transcription Factor (Internal Marker), GAL4 (gene 855828) (P04386 whole entry, looked up, the tested form may be a part): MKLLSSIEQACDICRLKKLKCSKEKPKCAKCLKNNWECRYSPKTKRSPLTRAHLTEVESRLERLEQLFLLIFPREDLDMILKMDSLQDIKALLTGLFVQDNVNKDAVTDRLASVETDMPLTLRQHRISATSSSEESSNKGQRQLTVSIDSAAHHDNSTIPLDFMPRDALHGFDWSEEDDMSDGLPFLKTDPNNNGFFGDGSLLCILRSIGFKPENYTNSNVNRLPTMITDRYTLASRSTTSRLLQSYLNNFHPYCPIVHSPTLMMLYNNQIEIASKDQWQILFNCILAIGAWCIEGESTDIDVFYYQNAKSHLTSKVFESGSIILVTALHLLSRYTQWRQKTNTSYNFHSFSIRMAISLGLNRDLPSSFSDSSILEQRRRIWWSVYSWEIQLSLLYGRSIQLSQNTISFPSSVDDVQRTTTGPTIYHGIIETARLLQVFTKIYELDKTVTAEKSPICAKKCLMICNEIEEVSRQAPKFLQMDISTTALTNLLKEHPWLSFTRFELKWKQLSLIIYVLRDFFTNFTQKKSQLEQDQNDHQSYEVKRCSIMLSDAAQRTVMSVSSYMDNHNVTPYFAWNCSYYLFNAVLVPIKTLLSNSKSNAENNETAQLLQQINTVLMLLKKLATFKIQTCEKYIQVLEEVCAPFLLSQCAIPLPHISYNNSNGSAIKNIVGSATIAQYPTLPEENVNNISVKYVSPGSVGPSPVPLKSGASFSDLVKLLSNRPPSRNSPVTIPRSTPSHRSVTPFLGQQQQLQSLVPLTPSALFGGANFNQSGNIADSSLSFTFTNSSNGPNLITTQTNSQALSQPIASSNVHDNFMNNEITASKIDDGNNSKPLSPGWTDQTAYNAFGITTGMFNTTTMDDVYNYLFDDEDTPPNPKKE
Procedure, shortened: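 HepG2 cells transiently transfected with GAL4-UAS reporter units, stimulated with 3 nM 6-alpha-fluorotestosterone plus 1.5 nM norgestrel, dosed 24 h. Reporter mRNA by RT-PCR/capillary electrophoresis; gain-of-signal fit versus DMSO, background control.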

[5] = molecular target: chicken Estrogen Receptor (ERa), ESR1 (gene 396099) (UniProt P06212); test: ATG_chERa_XSP2: Attagene TRANS-FACTORIAL Multi-Species (XSP2) HepG2 Assay for chicken Estrogen Receptor (ERa) (AID 2283817);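 also: actives raise reporter signal above DMSO so AC50 reflects ER activation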
Chain of chicken Estrogen Receptor (ERa), ESR1 (gene 396099) (P06212 whole entry, looked up, the tested form may be a part): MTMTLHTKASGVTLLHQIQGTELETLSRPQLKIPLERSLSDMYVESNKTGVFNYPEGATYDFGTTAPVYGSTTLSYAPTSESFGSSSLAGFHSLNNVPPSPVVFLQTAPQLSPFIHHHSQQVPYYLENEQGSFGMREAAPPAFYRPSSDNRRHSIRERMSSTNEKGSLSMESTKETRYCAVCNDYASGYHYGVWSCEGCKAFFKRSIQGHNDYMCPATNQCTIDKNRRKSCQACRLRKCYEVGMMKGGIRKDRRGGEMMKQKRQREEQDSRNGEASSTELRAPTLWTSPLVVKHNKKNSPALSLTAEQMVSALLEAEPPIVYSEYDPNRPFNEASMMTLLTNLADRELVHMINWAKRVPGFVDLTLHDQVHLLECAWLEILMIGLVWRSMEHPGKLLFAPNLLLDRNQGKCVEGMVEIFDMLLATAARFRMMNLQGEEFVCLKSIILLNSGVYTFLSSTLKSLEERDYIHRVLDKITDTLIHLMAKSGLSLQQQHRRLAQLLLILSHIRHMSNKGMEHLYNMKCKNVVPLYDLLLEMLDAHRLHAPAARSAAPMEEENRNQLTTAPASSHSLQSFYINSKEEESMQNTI
Procedure, shortened: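 HepG2 cells transiently transfected with multiplexed GAL4-UAS reporter units expressing chimeric chicken ERa-Gal4; 24 h compound exposure. Reporter mRNA measured by RT-PCR with 6-FAM labelling, HpaI digestion and capillary electrophoresis; gain-of-signal fitted versus DMSO.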

[6] = molecular target: frog Thyroid hormone Receptor alpha (TRa), thra-a (gene 397942) (UniProt P15204); test: ATG_frTRa_XSP1: Attagene TRANS-FACTORIAL Multi-Species (XSP1) HepG2 Assay for frog Thyroid hormone Receptor alpha (TRa) (AID 2283804)
Chain of frog Thyroid hormone Receptor alpha (TRa), thra-a (gene 397942) (P15204 whole entry, looked up): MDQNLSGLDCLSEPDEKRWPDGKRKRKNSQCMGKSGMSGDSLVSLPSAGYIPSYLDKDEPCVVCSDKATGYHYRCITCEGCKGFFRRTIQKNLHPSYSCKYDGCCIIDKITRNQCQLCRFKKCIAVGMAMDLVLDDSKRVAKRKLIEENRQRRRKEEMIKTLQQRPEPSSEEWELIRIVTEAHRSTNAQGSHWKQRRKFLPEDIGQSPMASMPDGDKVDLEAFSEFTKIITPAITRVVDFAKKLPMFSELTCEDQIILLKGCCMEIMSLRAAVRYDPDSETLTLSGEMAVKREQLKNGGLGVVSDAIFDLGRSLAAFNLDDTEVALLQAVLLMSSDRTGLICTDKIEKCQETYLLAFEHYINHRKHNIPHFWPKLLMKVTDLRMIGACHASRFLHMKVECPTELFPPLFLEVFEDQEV
Protocol: (§1) ATG_XSP1_multi-species_TRANS is a cell-based, multiplexed assay created by modifying the existing Attagene TRANS-FACTORIAL system to include a panel of nuclear receptors from some or all the following species: human (Homo sapiens), mouse (Mus musculus), frog (Xenopus laevis), zebrafish (Danio rerio), chicken (Gallus gallus), and turtle (Chrysemys picta). The ECOTOX-FACTORIAL format uses HepG2, a human liver cell line, with measurements taken at 24 hours after chemical dosing in a 24-well plate. Xsp1 included 3 nM 6-alpha-fluorotestosterone to partially stimulate the androgen receptor.ATG_frTRa_XSP1 is one of 29 assay components measured or calculated from the ATG_XSP1_multi-species_TRANS assay. It is designed to make measurements of mRNA induction, a form of inducible reporter, as detected with fluorescence intensity signals by Reverse transcription polymerase chain reaction (RT-PCR) and Capillary electrophoresis technology.The assay endpoint ATG_frTRa_XSP1 was analyzed in the positive analysis fitting direction relative to DMSO as the negative control and baseline of activity. […] Furthermore, this assay endpoint can be referred to as a primary readout, because this assay has produced multiple assay endpoints where this one serves a reporter gene function. […]

[7] = tested on: turtle Thyroid Hormone Receptor, alpha (TRa), gene 101949057; test: ATG_trTRa_XSP1: Attagene TRANS-FACTORIAL Multi-Species (XSP1) HepG2 Assay for turtle Thyroid Hormone Receptor, alpha (TRa) (AID 2283806)
Procedure, shortened: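 HepG2 cells transiently transfected with GAL4-UAS reporter units and chimeric receptor-Gal4 constructs, with 3 nM 6-alpha-fluorotestosterone present. Reporter mRNA was quantified 24 h after dosing by RT-PCR, 6-FAM labelling and capillary electrophoresis; gain of signal versus DMSO.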

[8] = molecular target: zebrafish Thyroid Hormone Receptor beta (TRb), thrb (gene 30607) (UniProt Q9PVE4); test: ATG_zfTRb_XSP1: Attagene TRANS-FACTORIAL Multi-Species (XSP1) HepG2 Assay for zebrafish Thyroid Hormone Receptor beta (TRb) (AID 2283809)
Chain of zebrafish Thyroid Hormone Receptor beta (TRb), thrb (gene 30607) (Q9PVE4 whole entry, looked up): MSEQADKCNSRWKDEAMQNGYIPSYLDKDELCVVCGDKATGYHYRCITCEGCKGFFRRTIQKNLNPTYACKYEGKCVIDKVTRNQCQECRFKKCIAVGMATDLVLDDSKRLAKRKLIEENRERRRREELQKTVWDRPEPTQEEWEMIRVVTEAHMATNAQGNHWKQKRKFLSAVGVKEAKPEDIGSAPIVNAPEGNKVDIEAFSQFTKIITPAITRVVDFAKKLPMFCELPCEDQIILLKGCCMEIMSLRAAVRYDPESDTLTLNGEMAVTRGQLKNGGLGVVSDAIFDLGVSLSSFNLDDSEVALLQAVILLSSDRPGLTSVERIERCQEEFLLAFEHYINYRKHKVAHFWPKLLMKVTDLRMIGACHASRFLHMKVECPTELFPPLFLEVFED
Protocol: as §1, with “receptor.ATG_zfTRb_XSP1” for “receptor.ATG_frTRa_XSP1”, “ATG_zfTRb_XSP1” for “ATG_frTRa_XSP1”

[9] = ATG_XTT_Cytotoxicity_XSP1: Cytotoxicity Assessment in the Attagene TRANS-FACTORIAL Multi-Species (XSP1) HepG2 Assay (AID 2283810)
Procedure, shortened: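 XTT viability readout taken at 24 hours post-dosing in HepG2 liver cells co-treated with 3 nM 6-alpha-fluorotestosterone. Signal loss relative to DMSO controls reflects cytotoxicity.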

[10] = molecular target: Estrogen receptor beta (Homo sapiens) (UniProt Q92731); test: ATG_hERb_XSP2: Attagene TRANS-FACTORIAL Multi-Species (XSP2) HepG2 Assay for human Estrogen Receptor (ERb) (AID 2283813);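 also: actives raise reporter mRNA above DMSO so AC50 reflects agonist induction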
Chain of Estrogen receptor beta (Homo sapiens) (Q92731 whole entry, looked up, the tested form may be a part): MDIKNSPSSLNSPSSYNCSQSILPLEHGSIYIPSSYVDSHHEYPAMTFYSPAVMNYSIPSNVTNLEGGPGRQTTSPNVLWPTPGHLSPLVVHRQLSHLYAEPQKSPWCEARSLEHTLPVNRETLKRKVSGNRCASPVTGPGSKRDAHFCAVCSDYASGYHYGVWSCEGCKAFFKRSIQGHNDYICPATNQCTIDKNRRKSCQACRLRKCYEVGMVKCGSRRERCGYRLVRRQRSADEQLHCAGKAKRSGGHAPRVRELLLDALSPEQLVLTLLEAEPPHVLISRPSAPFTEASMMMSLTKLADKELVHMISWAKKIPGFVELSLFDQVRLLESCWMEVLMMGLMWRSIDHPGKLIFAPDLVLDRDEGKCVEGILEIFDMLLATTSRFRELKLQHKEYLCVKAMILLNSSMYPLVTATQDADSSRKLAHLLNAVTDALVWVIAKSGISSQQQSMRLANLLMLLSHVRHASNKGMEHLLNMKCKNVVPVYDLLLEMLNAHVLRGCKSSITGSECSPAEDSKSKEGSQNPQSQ
Procedure, shortened: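 HepG2 cells transiently transfected with GAL4-UAS reporter units and chimeric human ERb-Gal4, 24 h exposure. Reporter mRNA quantified by RT-PCR with FAM labelling, HpaI digestion and capillary electrophoresis; gain of signal versus DMSO.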

CCCc1cc(=O)[nH]c(=S)[nH]1
outcome [1]: inactive

C=CCOC(=O)c1ccccc1C(=O)OCC=C
outcome [2]: inactive
AC50 [3]: 74.3 µM (active) and 100 µM (active)
outcome [4]: inactive
outcome [1]: inactive
AC50 [5]: 62.3 µM (active)
outcome [5]: inactive

CC(C)(C)c1cc(O)c(C(C)(C)C)cc1O
outcome [6]: inactive
outcome [7]: inactive
outcome [8]: inactive
outcome [9]: inactive
outcome [2]: inactive
outcome [3]: inactive
outcome [10]: inactive
outcome [1]: inactive
outcome [5]: inactive

CC(=O)C(C)=CC1C(C)=CCCC1(C)C (configuration not stated)
outcome [2]: inactive
AC50 [3]: 29.9 µM (active) and 25.5 µM (active)
outcome [4]: inactive
AC50 [1]: 34.2 µM (active)
outcome [1]: inactive
AC50 [5]: 19.8 µM (active) and 14 µM (active)
